tim10-1 inh: inhibits growth of tim10-1 mutant yeast; AID 463190; S. cerevisiae tim10-1 ts strain growth, BacTiter-Glo, 24 h; 330,000 compounds, 2.2% hits; inhibition, % at 20 µM;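 active = inhibition of at least 40%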;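 note: mutant grown at 25 °C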
PfHsp90 set2: growth inhibition of yeast expressing Plasmodium Hsp90; inhibition, % at 9.4 µM; S. cerevisiae expressing PfHsp90, BacTiter-Glo ATP, 48 h; yeast lacking PDR1 and PDR3 efflux regulators; 310,000 compounds, 0.32% hits; AID 504621;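 active = every replicate shows inhibition above about 80%, whatever the replicate mean, limit read from the data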
tim23-1 inh: growth inhibitors of tim23-1 mutant yeast | inhibition, % at 20 µM | AID 463212 | S. cerevisiae tim23-1 growth, BacTiter-Glo luminescence, 24 h | 330,000 compounds, 1.3% hits;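 active = growth inhibition of the mutant yeast at or above 50%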;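 note: temperature-sensitive mutant grown at 25 °C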
NALP1 yeast inh: blocks the NALP1 inflammasome reconstituted in yeast | AID 2071 | S. cerevisiae NALP1/ASC/caspase-1 growth, X-gal OD620, 72 h | inhibition, % at 10 µM | 280,000 compounds, 0.61% hits; in the data active = inhibition mostly above about 24%, no sharp cut-off; inactive = mostly below about 32%
SKKanGAS inh: blocks kanamycin growth of S. pyogenes SKKanGAS strain; inhibition, % at 7.5 µM; BacTiter-Glo, 6 h; 300,000 compounds, 1.3% hits;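 active = mean replicate score, as percent of positive control median, at least 50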;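 note: strain carries kanamycin resistance gene driven by streptokinase promoter and grows in 40 µg/ml kanamycin; loss of luminescence reflects streptokinase promoter inhibition or plain growth inhibition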
TIM10 inh: growth inhibitors of TIM10 yeast strain; 330,000 compounds, 1.4% hits; S. cerevisiae TIM10 strain growth, BacTiter-Glo luminescence, 24 h; inhibition, % at 10 µM;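 active = inhibition of 40% or more at the single tested concentration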;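 note: wild-type TIM10 isogenic control strain grown at permissive 25 °C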
Large screens that a line does not name were inactive; ! = not active in a repeat. Hits are enriched below; roughly 4.8% of the tested compounds scored in any of these assays.

Cc1nc(-c2ccc(S(=O)(=O)Nc3ccc(Br)cc3Cl)s2)cs1	SKKanGAS inh 74 (no result: NALP1 yeast inh)
COc1cccc(NC(=O)Nc2nc(SC(C)(C)C)ns2)c1	SKKanGAS inh 55
CSc1ccccc1NC(=O)CN(C)C(=O)c1cccc(S(=O)(=O)N(C)C)c1	none (no result: SKKanGAS inh)
O=C(COc1ccccc1)Nc1cccc(-c2nc3cc4ccccc4cc3[nH]2)c1	SKKanGAS inh 67 (no result: PfHsp90 set2)
C[C@H]1[C@H](C)CC[C@]2(C)CC[C@]3(C)C(=CC[C@@H]4[C@@]5(C)CC[C@@H](O)[C@](C)(C(=O)O)[C@@H]5CC[C@]43C)[C@H]12	SKKanGAS inh 102 (no result: tim10-1 inh, PfHsp90 set2, tim23-1 inh, NALP1 yeast inh, TIM10 inh)
O=C(O)CCc1cc(I)c(Oc2ccc(O)c(I)c2)c(I)c1	SKKanGAS inh 96.5 (no result: tim10-1 inh, PfHsp90 set2, tim23-1 inh, TIM10 inh)
O=C1NN(c2ccccc2)C(=O)/C1=C/c1ccc(Sc2cccc3ccccc23)o1	SKKanGAS inh 50
CCOC(=O)N1CCC(NC(=O)CCc2c(C)nc3c(c(C)nn3-c3ccccc3)c2C)CC1	none (no result: tim10-1 inh, tim23-1 inh, NALP1 yeast inh, SKKanGAS inh, TIM10 inh)
COc1cc(C2C(C#N)=C(N)Oc3cc(C)n(CC4CCCO4)c(=O)c32)cc2c1OCO2 (stereo not drawn)	none (no result: tim10-1 inh, tim23-1 inh, TIM10 inh)
Cc1ccsc1C(=O)N1CC=C(c2ccccc2)CC1	none (no result: PfHsp90 set2, NALP1 yeast inh)
O=C(Nc1nc(-c2ccccc2)cs1)c1ccccc1NS(=O)(=O)c1ccc(F)cc1	PfHsp90 set2 103, SKKanGAS inh 85
CC[n+]1c(/C=C2\Sc3ccccc3N2C)ccc2cccc(C)c21	NALP1 yeast inh 100, SKKanGAS inh 69 (no result: tim10-1 inh, tim23-1 inh, TIM10 inh)
O=C(CN1CCN(C(c2ccccc2)c2ccccc2)CC1)NCc1ccccc1	none
O=C(O)c1cccc(N/N=C/C2=C(Cl)c3cc(Cl)ccc3SC2)c1	SKKanGAS inh 106 (no result: tim10-1 inh, tim23-1 inh, TIM10 inh)
Cc1cc(C)c(C#N)c(N2CCN(c3ccccc3F)CC2)n1	SKKanGAS inh 50
Cc1ccc(C(NC(=O)C(C)C)c2cc([N+](=O)[O-])c3cccnc3c2O)cc1 (stereo not drawn)	SKKanGAS inh 89
CCCCN1C(=O)/C(=C/C=C2\Oc3ccccc3N2CC)SC1=S	PfHsp90 set2 99 (no result: tim10-1 inh, tim23-1 inh, TIM10 inh)
CCc1ccc(S(=O)(=O)NCc2cn3ccccc3n2)s1	NALP1 yeast inh 38
COc1ccc(C(=O)/C(C#N)=N/Nc2cccc([N+](=O)[O-])c2)cc1	SKKanGAS inh 51 (no result: tim10-1 inh, tim23-1 inh, TIM10 inh)
CN1C(=O)N(C)C2(c3ccccc3)Nn3c(s/c(=C/c4ccco4)c3=O)=NC12c1ccccc1 (stereo not drawn)	none
O=C(OCC(=O)N1CCc2ccccc21)c1c2c(nc3ccccc13)CCCC2	none
COCc1nnc(NC(=O)c2ccc(S(=O)(=O)N3CCCc4ccccc43)cc2)o1	none
CN(CC(=O)Nc1ccccc1Br)C(=O)c1ccncc1	none
COC(=O)CC(N)c1ccc(Br)cc1 (stereo not drawn)	none
O=C(Nc1nnc(-c2ccccc2Cl)o1)c1nc2ccccc2s1	SKKanGAS inh 95
COc1ccc(OCC(=O)NC(=S)N2CCCc3ccccc32)cc1	none
CC(C)c1nc(SCC(=O)N2c3ccccc3CC2C)c2ccccc2n1 (stereo not drawn)	none
CCCC(=O)Nc1cc(C)c(NC(=O)c2ccccn2)cn1	none
COc1cc2sc3ccc(-c4ccc5[nH]ccc5c4)cc3c(=O)c2cc1OC	none (no result: NALP1 yeast inh)
CCN(CC)c1ccc(-c2nnc(SCC(=O)N(CCOC)c3c(N)n(CC(C)C)c(=O)[nH]c3=O)o2)cc1	none (no result: NALP1 yeast inh)
CCCc1nc2sc3ccccc3c(=O)c2c(=O)n1Cc1ccccc1	none (no result: tim10-1 inh, tim23-1 inh, NALP1 yeast inh, SKKanGAS inh, TIM10 inh)
COc1ccc(C)cc1NC(=O)COCC(=O)O	none
Nc1cccc2c1C(=O)N(C(=O)c1ccco1)C2=O	none
Brc1ccc(/C=N/Nc2ncnc3c2cnn3Cc2ccccc2)cc1	NALP1 yeast inh 30
Cc1nn(C)c(C)c1NC(=O)CN1CCC(O)(c2ccc3c(c2)OCO3)CC1	NALP1 yeast inh 31
O=C1NCCCC1C(=O)N1CCN(C(c2ccccc2)c2ccccc2)CC1 (stereo not drawn)	none
CCCCNC(=O)Nc1ncn[nH]1	NALP1 yeast inh 39.6
Cc1ccccc1CSCCNC(=O)CSCc1ccc([N+](=O)[O-])cc1	none
Cc1ccc2oc(/N=C(\N)NC(=O)C3CC3)nc2c1	none
O=C(Nc1nnc(-c2ccc(Cl)cc2)o1)c1cccc(N2C(=O)CCC2=O)c1	SKKanGAS inh 70
COc1cccc2sc(Nc3nnc(-c4ccccc4Cl)o3)nc12	SKKanGAS inh 91
O=C(/C=C/c1ccccc1)Nc1cccc(C(=O)N2CCCCC2)c1	none (no result: tim10-1 inh, tim23-1 inh, NALP1 yeast inh, SKKanGAS inh, TIM10 inh)
Cc1noc2ncnc(Oc3cc(Cl)ccc3Cl)c12	NALP1 yeast inh 21
Cc1cc(C)c(S(=O)(=O)N2CCC(C(=O)NCc3ccncc3)CC2)c(C)c1	none
CC(C)Cn1c(O)c(N=NC(=O)c2cccc(S(=O)(=O)N3CCCCC3)c2)c2ccccc21	SKKanGAS inh 53
NC(=O)c1ccc(N2CCCCCC2)c([N+](=O)[O-])c1	none
COc1cc(/C=C/C(=O)OCC(=O)Nc2ccccc2Sc2ccc(Cl)cc2)ccc1O	none
Cc1ccc(NC(=O)Nc2nnc(Cc3ccc(F)cc3)s2)cc1	none
COC(=O)c1sc(N2C(=O)C(O)=C(C(=O)c3ccc(C)o3)C2c2ccc([N+](=O)[O-])cc2)nc1C (stereo not drawn)	SKKanGAS inh 63
CC1(C(=O)NC(=S)N(CCC#N)c2ccccc2)CC1(Cl)Cl (stereo not drawn)	none (no result: PfHsp90 set2)
O=C(Nc1nnc(-c2ccc3c(c2)CCCC3)o1)C1COc2ccccc2O1 (stereo not drawn)	SKKanGAS inh 99
O=C(Nc1nccs1)c1cc(-c2ccccc2)nn1-c1ccccc1	none
Cc1cc(C)c2nc(-c3ccncc3)cc(C(=O)N3CCN(Cc4ccccc4Cl)CC3)c2c1	SKKanGAS inh 74
N[C@@H](Cc1cc(I)c(Oc2ccc(O)c(I)c2)c(I)c1)C(=O)O	SKKanGAS inh 62.1!
Nc1c(S(=O)(=O)c2cccc(Cl)c2)c2nc3ccccc3nc2n1/N=C/c1ccc(O)c(O)c1	SKKanGAS inh 94.6 (no result: PfHsp90 set2)
O=C(Nc1nnc(C2=COCCO2)o1)c1cccc(C(F)(F)F)c1	SKKanGAS inh 56
N/C(=N\N=C/c1ccc(Br)cc1)N/N=C\c1ccc(Br)cc1	SKKanGAS inh inconclusive
COc1ccc(/C=N/Nc2cc(C)nc(-n3nc(C)cc3C)n2)c(OC)c1	SKKanGAS inh 103
O=[N+]([O-])c1cc(S(=O)(=O)Nc2ccccc2)ccc1N1CCN(c2ccccc2)CC1	SKKanGAS inh 50
COC(=O)CNC(=O)c1c(-c2c(Cl)cccc2Cl)noc1C	none (no result: PfHsp90 set2)

Screens: PubChem, several laboratories
